This passage reports outcome and Potency results from PubChem BioAssay (Tox21).

The nature of test [1]: qHTS assay to identify small molecule agonists of the sonic hedgehog signaling (Shh) pathway (AID 1259368).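 Also: NIH/3T3-derived 3T3Gli1-Luc cells carrying a stable Gli1-driven firefly luciferase reporter; series mostly up to about 92 µM; nearly all actives have a fitted effect of over 15% in size.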 Summed up: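 Quantitative high-throughput format using a Gli1-driven firefly luciferase reporter line derived from NIH/3T3 cells. After a 24 hr compound treatment at 37 C and 5% CO2, luminescence reported Gli1 response element activity.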
A general note: Quantitative high-throughput screening tests each substance at several concentrations.

Test [2] in a line: qHTS assay to identify small molecule antagonists of the sonic hedgehog signaling (Shh) pathway (AID 1259369). Also: nearly all actives have a fitted effect of over 45% in size. Also: potency is read from the fitted curve at half-maximal effect. The method in brief: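 Stable Gli1-Luc reporter NIH/3T3 clone; quantitative HTS in stimulated mode with conditioned medium. Luminescence measured after 24hr compound treatment at 37 C.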
The target in test [3] is Estrogen receptor beta (Homo sapiens) (UniProt Q92731). Put plainly: qHTS assay to identify small molecule agonists of the estrogen receptor beta (ER-beta) signaling pathway (AID 1259377; active = well fitted activation curve with a large enough effect in the signal ratio in the repeat runs, not every such curve was filed as active; the % refers to the signal ratio). Summed up:
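HEK293T ER-beta-UAS-bla; 2% charcoal-stripped FBS; cells pre-incubated 6 hr, compound 16 hr, 37C/5% CO2; LiveBLAzer B/G FRET substrate 2 h RT; fluorescence intensity read.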

Test [4] has the same target. Put plainly: qHTS assay to identify small molecule antagonists of the estrogen receptor beta (ER-beta) signaling pathway (AID 1259378; active = well fitted inhibition curve with a large enough effect in the signal ratio in the repeat runs, not every such curve was filed as active; the % refers to the signal ratio). The method in brief: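 ER-beta-UAS-bla HEK293T cells in 2% charcoal-stripped FBS medium treated with compound plus 1nM final 17-beta-estradiol for 16 hr at 37C. Beta-lactamase reporter read by FRET substrate fluorescence after 2 hours at room temperature.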

The nature of test [5]: qHTS assay to identify small molecule agonists of the androgen receptor (AR) signaling pathway in the presence of an antagonist - cell viability counter screen (AID 1259379; active = well fitted curve in the direction sought with a large enough effect in the repeat runs; an effect the other way counts as inactive or inconclusive;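 also: MDA-kb2 human breast cancer cells carrying an MMTV luciferase reporter; series mostly up to about 92 µM; nearly all actives have a fitted effect of over 25% in size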). Summed up: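 Nilutamide-containing (3.0uM final) MDA-kb2 cultures, 3,000 cells/well, were treated with compounds across 15 concentrations. After 16 hr at 37C with no CO2, cell viability was determined by CellTiter-Fluor fluorescence in the luciferase assay wells.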

A short description of test [6]: qHTS assay to identify small molecule agonists of the estrogen receptor beta (ER-beta) signaling pathway - cell viability counter screen (AID 1259380; active = well fitted curve in the direction sought with a large enough effect in the repeat runs; an effect the other way counts as inactive or inconclusive; also: nearly all actives have a fitted effect of over 30% in size). The method in brief:
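Steps: plate ER-beta-UAS-bla HEK293T cells, rest 6 hr; add compounds in DMSO; incubate 16 hr at 37C, 5% CO2; add FRET substrate 2 hr; add CellTiter-Glo, wait 30 min at room temperature; read luminescence.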

The target of test [7] is Androgen receptor (Homo sapiens) (UniProt P10275). Put plainly: qHTS assay to identify small molecule agonists of the androgen receptor (AR) signaling pathway in the presence of an antagonist (AID 1259381). Also: nearly all actives have a fitted effect of over 15% in size. The method in brief:
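Reporter-gene luminescence from MDA-kb2 cells exposed 16hr at 37C (0% CO2) to 15-point compound titrations with 3.0uM final nilutamide as AR antagonist.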

Test [8] can be described thus: qHTS assay to identify small molecule antagonists of the estrogen receptor beta (ER-beta) signaling pathway - cell viability counter screen (AID 1259382; active = well fitted curve in the direction sought with a large enough effect in the repeat runs; an effect the other way counts as inactive or inconclusive; also: series mostly up to about 92 µM; nearly all actives have a fitted effect of over 55% in size). Summed up:
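Viability is scored by CellTiter-Glo luminescence (30 min, room temperature) in ER-beta-UAS-bla HEK293T wells already read for reporter fluorescence. Compound exposure lasts 16 hr at 37C alongside 1nM 17-beta-estradiol in charcoal-stripped serum medium.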

Test [9] is described as follows: qHTS assay to identify small molecule agonists or antagonists of the thyroid stimulating hormone receptor (TSHR) signaling pathway - wild type cell line counter screen (AID 1259384). The method in brief: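 Wild-type Hek293 cells, 800/well, 18 h at 37C, then compound with Ro20-1724 for 30 min RT. cAMP by HTRF (cAMP-d2/anti-cAMP cryptate), 1 h RT, fluorescence read. 15 concentrations, triplicates.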

The target in test [10] is Estrogen receptor (Homo sapiens) (UniProt P03372). Put plainly: qHTS assay to identify small molecule agonists of the estrogen receptor alpha (ER-alpha) signaling pathway in the presence of an antagonist (AID 1259383). Also: top concentration of the series differs between compounds; nearly all actives have a fitted effect of over 15% in size. The method in brief:
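Readout was ERE-driven luciferase luminescence in VM7Luc4E2 cells, which express full-length ER-alpha endogenously. Compounds were tested at 15 concentrations for 22hr alongside 10.0nM ICI-182,780 (final concentration).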

Values joined by “and” are separate entries in the source; they are usually repeats but may differ in a detail not shown here. Equal entries are not always repeated. Inconclusive results are not listed. Active and inactive are the calls of the source. Unless noted, calls follow the shape of the full dose curve.

Chain of Androgen receptor (Homo sapiens) (P10275 whole entry, looked up): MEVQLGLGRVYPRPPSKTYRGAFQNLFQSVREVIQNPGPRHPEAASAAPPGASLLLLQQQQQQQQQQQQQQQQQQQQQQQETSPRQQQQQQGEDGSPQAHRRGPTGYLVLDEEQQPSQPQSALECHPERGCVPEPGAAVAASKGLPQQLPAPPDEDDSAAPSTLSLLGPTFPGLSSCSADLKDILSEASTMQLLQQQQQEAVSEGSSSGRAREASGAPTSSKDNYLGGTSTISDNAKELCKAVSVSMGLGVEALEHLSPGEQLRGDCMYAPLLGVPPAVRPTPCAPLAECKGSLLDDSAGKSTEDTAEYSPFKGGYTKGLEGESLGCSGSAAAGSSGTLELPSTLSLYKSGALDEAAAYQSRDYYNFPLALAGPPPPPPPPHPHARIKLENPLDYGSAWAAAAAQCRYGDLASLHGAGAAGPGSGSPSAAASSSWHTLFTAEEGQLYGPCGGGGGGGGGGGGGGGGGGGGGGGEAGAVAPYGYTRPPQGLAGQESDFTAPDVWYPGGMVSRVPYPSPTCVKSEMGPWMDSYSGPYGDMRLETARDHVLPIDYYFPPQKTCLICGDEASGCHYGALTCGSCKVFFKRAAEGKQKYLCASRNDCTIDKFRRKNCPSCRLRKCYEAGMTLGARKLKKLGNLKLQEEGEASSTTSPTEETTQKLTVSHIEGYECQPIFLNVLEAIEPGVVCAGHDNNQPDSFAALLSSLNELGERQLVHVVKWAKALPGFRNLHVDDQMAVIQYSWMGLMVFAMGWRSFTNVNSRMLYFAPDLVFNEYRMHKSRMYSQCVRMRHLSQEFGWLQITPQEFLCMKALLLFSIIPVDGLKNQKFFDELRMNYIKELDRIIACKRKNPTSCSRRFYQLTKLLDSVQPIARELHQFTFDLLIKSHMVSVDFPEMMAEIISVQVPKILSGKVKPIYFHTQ
Chain of Estrogen receptor beta (Homo sapiens) (Q92731 whole entry, looked up): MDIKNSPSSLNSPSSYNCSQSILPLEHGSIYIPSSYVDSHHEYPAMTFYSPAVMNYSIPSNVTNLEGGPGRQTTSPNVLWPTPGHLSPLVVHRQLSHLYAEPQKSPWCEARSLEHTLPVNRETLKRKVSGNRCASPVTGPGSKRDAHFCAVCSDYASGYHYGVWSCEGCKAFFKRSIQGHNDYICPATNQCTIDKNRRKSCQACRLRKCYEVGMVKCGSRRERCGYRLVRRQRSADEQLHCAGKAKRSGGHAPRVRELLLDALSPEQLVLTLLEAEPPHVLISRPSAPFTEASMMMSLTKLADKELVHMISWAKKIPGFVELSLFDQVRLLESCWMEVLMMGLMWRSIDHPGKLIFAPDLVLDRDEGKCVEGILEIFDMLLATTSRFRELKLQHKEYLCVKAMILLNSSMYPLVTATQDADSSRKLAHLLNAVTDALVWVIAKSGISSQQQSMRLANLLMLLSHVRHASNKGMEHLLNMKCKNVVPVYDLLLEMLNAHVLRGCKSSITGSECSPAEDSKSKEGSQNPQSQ
Chain of Estrogen receptor (Homo sapiens) (P03372 whole entry, looked up): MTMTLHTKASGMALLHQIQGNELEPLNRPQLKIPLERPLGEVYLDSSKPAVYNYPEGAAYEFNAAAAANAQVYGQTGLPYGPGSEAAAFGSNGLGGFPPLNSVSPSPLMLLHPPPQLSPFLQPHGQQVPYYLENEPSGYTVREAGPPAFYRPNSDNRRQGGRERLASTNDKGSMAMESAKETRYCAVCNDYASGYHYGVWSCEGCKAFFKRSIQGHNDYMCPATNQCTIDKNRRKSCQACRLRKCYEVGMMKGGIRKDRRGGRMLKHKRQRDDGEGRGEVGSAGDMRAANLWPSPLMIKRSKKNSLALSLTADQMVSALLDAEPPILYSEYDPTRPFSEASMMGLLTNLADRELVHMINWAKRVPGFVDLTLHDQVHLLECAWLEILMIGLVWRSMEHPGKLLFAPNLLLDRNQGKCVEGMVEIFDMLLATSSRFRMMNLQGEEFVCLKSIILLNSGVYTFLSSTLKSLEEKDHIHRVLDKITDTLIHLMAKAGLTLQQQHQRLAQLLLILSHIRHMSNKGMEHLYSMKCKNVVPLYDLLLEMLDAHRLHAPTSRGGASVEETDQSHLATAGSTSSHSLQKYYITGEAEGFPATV

On to `CC(=O)CC(C)C`, for which the molecule was classed as inactive in test [1], in [3], in [4] and in test [9]. Moreover, the Potency result in test [2], in test [5], in test [6], in test [7] and in [8] was “inactive” each time.

Consider `CC(C)(O)C(=O)c1ccccc1`, for which the call in test [1], in test [3], in test [4] and in test [9] was inactive. Besides, the Potency entry in test [2], in [5], in test [6], in test [7], in [8] and in [10] was “inactive” throughout.

Turning to `CCc1cccc2c(CCO)c[nH]c12`, the molecule was called inactive in test [1], in test [3], in test [4] and in test [9]. For the same molecule, the Potency entry in test [2], in [5], in test [6], in test [7] and in test [8] was “inactive” throughout.

As to `CC(=O)OCC(=O)[C@@]1(O)CC[C@H]2[C@@H]3CCC4=CC(=O)CC[C@]4(C)[C@H]3C(=O)C[C@@]21C`, the call in test [1], in test [3] and in test [4] was inactive. In addition, the Potency entry in test [2], in test [5], in [6], in [8] and in test [10] was “inactive” throughout.

For the molecule `FC1(F)C(F)(F)C(F)(F)C2(F)C(F)(F)C(F)(F)C(F)(F)C(F)(F)C2(F)C1(F)F` (stereo not given), the molecule was classed as inactive in test [1], in [3], in [4] and in [9]. Besides, the Potency entry in test [2], in [5], in [6], in [7] and in [10] was “inactive” in each case.

Turning to `C[C@H](NC(CCc1ccccc1)C(=O)O)C(=O)N1CCC[C@H]1C(=O)O` (stereo not given in full), the molecule was classed as inactive in test [1], in test [3], in test [4] and in test [9]. The Potency entry in [2], in test [5], in test [6], in test [8] and in test [10] was “inactive” in each case.

`CC(NC(CCc1ccccc1)C(=O)O)C(=O)N1C(=O)N(C)CC1C(=O)O` (stereo not given): the call in [1], in [3], in test [4] and in test [9] was inactive. In addition, the Potency result in test [2], in [5], in [6], in test [7] and in test [8] was “inactive” in each case.

Take `CC(C)c1cc2c(cc1S(=O)(=O)O)[C@@]1(C)CCC[C@@](C)(C(=O)O)[C@@H]1CC2`: the result in test [1], in [3], in [4] and in test [9] was inactive. For the same molecule, the Potency result in test [2], in test [5], in test [6], in test [8] and in test [10] was “inactive” each time.

As to `NS(=O)(=O)c1cc(C(=O)NN2C[C@H]3[C@H]4CCC(C4)[C@H]3C2)ccc1Cl`, the result in [1], in test [3], in test [4] and in test [9] was inactive. Moreover, the Potency result in test [2], in test [5], in [6], in test [7], in [8] and in test [10] was “inactive” throughout.

Take `CC(=O)Nc1ccc(S(N)(=O)=O)cc1`: the molecule was called inactive in [1], in test [3], in test [4] and in [9]. The Potency entry in test [2], in test [5], in test [6], in test [7], in test [8] and in [10] was “inactive” in each case.

With `COc1ccccc1OCC(O)CN1CCN(CC(=O)Nc2c(C)cccc2C)CC1` (stereo not given), the molecule was called inactive in test [1], in test [3], in test [4] and in [9]. In addition, the Potency result in [2], in test [5], in test [6], in [8] and in test [10] was “inactive” each time.

For the molecule `CCCCOCCOCCOCc1cc2c(cc1CCC)OCO2`, the outcome in test [1], in [3], in test [4] and in [9] was inactive. In test [2], the Potency was 1.39 µM (active) and 2.66 µM (active). In addition, the Potency entry in test [5], in [6] and in [7] was “inactive” each time.

In the case of `Cc1ccc(C#N)cc1`, the molecule was called inactive in test [1], in test [3], in test [4] and in test [9]. Further, the Potency result in test [2], in test [5], in test [6], in test [8] and in test [10] was “inactive” throughout.

Consider `FC(F)OC(Cl)C(F)(F)F` (stereo not given), for which the molecule was classed as inactive in [1], in test [3] and in test [4]. In addition, the Potency result in test [2], in test [5], in [6] and in test [8] was “inactive” throughout.

`CC(=O)OC/C=C(\C)CC/C=C(\C)CCC=C(C)C`: the outcome in test [1], in [3], in test [4] and in [9] was inactive. The Potency result in test [2], in test [5], in [6], in [8] and in [10] was “inactive” throughout.

For the molecule `N=c1nc(N2CCCCC2)cc(N)n1O`, the call in test [1], in test [3], in test [4] and in [9] was inactive. Besides, the Potency result in test [2], in test [5], in test [6], in [8] and in [10] was “inactive” each time.

As for `CS(=O)(=O)O`, the molecule was called inactive in test [1], in [3], in test [4] and in test [9]. Besides, the Potency result in test [2], in [5], in test [6], in [7], in [8] and in [10] was “inactive” each time.

For the molecule `CC(=O)OCC(CCn1cnc2cnc(N)nc21)COC(C)=O`, the molecule was classed as inactive in test [1], in test [3], in test [4] and in test [9]. Further, the Potency result in test [2], in test [5], in [6], in test [7], in test [8] and in [10] was “inactive” each time.

For the molecule `CC(C)CCCC(C)N` (stereo not given), the molecule was classed as inactive in test [1], in test [3], in test [4] and in test [9]. Further, the Potency result in test [2], in test [5], in test [6], in test [8] and in test [10] was “inactive” in each case.

For `CC1(C)CO[C@@H](CC(=O)O)CN1`, the molecule was classed as inactive in test [1], in [3], in [4] and in [9]. The Potency result in test [2], in test [5], in [6], in [8] and in [10] was “inactive” throughout.

On to `NS(=O)(=O)c1cc2c(cc1Cl)NC(C1CC3C=CC1C3)NS2(=O)=O` (stereo not given), for which the call in [1], in test [3] and in [4] was inactive. The Potency entry in [2], in test [5], in test [6], in [7] and in [10] was “inactive” throughout.

Take `O=C1CCCC(=O)C1`: the result in test [1], in test [3] and in test [4] was inactive. For the same molecule, the Potency result in test [2] and in [5] was “inactive” throughout.

For the molecule `CCOC(=O)c1ccc(C)cc1`, the result in [1], in [3] and in test [4] was inactive. Also, the Potency result in [2], in test [5], in test [6], in test [8] and in test [10] was “inactive” throughout.

In the case of `CCC(C)C1CCCCC1=O` (stereo not given), the call in test [1], in test [3], in test [4] and in test [9] was inactive. Further, the Potency result in test [2], in test [5], in [6], in test [8] and in test [10] was “inactive” each time.

With `CC(C(=O)O)c1ccc(CC2CCCC2=O)cc1` (stereo not given), the call in test [1], in test [3], in [4] and in [9] was inactive. Further, the Potency entry in test [2], in test [5], in test [6], in [8] and in [10] was “inactive” each time.
